Hits are enriched below; roughly 4% of the tested compounds scored in any of these assays.
HIF-2a block = HIF-2a reporter inhibitors, primary screen, luminescence, 786-0 RCC cells; AID 624352, 2012; 786-0 RCC cells HIF-2a reporter, luciferase luminescence, overnight; actives 0.72% (n = 360,000); inhibition, % at 18.8 µM;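 active = inhibition of the luminescence signal of 40% or more relative to plate controls, in a single-dose primary screen at 18.75 µM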
KKLEB tox = cytotoxicity in KKLEB CF airway cells, primary screen, cytotoxicity control for CF NF-kB inhibitor project, cell-based, uHTS, fluorescence assay plates | KKLEB CF airway cells viability, ATPlite luminescence, overnight; stronger effect = lower value; cells stimulated with P. aeruginosa culture filtrate | activity change (cytotoxicity), % at 5 µM | actives 0.36% (n = 360,000) | AID 602141, 2011;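 active = corrected activity change at or below -50% at 5 µM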
TWEAK Fn14 block = inhibitors of TWEAK-Fn14 signaling, primary screen, luciferase reporter cells, uHTS; TWEAK-stimulated Fn14 reporter cells, luciferase luminescence, 8 h; inhibition, % at 10 µM; actives 2% (n = 360,000); in the data active = inhibition above about 50%
TROY signal inh = inhibitors of TROY-driven NF-kB signaling, primary screen, Q293 LMP1-TROYcd cells, NF-kB luciferase, uHTS | Q293 LMP1-TROYcd NF-kB luciferase reporter, 4 h | inhibition, % at 10 µM | actives 0.98% (n = 360,000) | AID 1347056, 2019;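 active = compounds whose plate-normalised and pattern-corrected inhibition of the luciferase reporter signal at the single screening dose is 50% or more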
Peg3 prom inh = Peg3 promoter-driven luciferase inhibitors, primary screen, cell-based, HeLa, luciferase luminescence; HeLa PEG-Prom luciferase reporter, overnight; inhibition, % at 20 µM; actives 1.7% (n = 360,000);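 active = inhibition of at least 50% at 20 µM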
CF NFkB inh = inhibitors of PAF-induced NF-kB signaling, primary screen, cell-based, GFP fluorescence, uHTS; KKLEB NF-kB-GFP reporter, GFP fluorescence overnight; AID 588850, 2011; actives 0.86% (n = 360,000); inhibition, % at 5 µM;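 active = at least 50% inhibition at 5 µM, scaled per plate between neutral and stimulator controls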;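 note: PAF is a Pseudomonas aeruginosa culture filtrate used as stimulus; plate controls were PAF-stimulated DMSO wells for no effect and unstimulated DMSO wells for full effect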
* marks the source's active call; other numbers are inactive results; . = no result given; ! = not confirmed by another sample.

SMILES | HIF-2a block | KKLEB tox | TWEAK Fn14 block | TROY signal inh | Peg3 prom inh | CF NFkB inh
COc1ccc([C@H]2CN(c3ccccc3)C(=O)[C@@H]2CC(=O)Nc2ccccc2)cc1 | -87 | -2 | -2 | -42 | -38 | 10
COc1ccc(OCCCn2cc(/C=C3/C(=N)N4C=C(C)SC4=NC3=O)c3ccccc32)cc1 | -87 | -42 | 14 | 18 | 51* | 35
O=C(COc1ccccc1)Nc1cccc(-c2nnc(-c3ccccc3)o2)c1 | -162 | -12 | 37 | -1 | -50 | -4
CC(C)C[C@@H](CN1CCC[C@@H]1CN1C(=S)NC[C@@H]1Cc1ccc(O)cc1)N1C[C@H](Cc2ccccc2)N(CCc2ccccc2)C1=S | 3 | -14 | 1 | 7 | 4 | 37
COc1cccc(C(=O)Nc2ccc(C(=O)NCC(C)C)cc2)c1 | 19 | 8 | 14 | -2 | 1 | -5
CCOC(=O)[C@H]1[C@H]2COc3ccc(Br)cc3[C@@H]2N2C(=O)c3cc(Br)ccc3NC(=O)[C@@]12C | -5 | -5 | -30 | -5 | 9 | -6
Cn1nc(SCC(=O)O)sc1=S | 2 | 4 | 4 | -16 | 12 | -2
O=C(COC(=O)c1cc([N+](=O)[O-])ccc1N1CCOCC1)Nc1ccc(Cl)cc1 | 16 | -14 | 0 | 7 | 31 | 11
CNC(=O)c1ccc(NC(=O)CC2SC(N3CCCC3)=NC2=O)cc1 (stereo not given) | 1 | -4 | -6 | 6 | 0 | -28
CC1=CN2C(=N)/C(=C/c3ccco3)C(=O)N=C2S1 | -194 | -3 | 81* | 40 | -333 | -18
CC[N+](CC)(CC)CCOc1ccc(/C=C/c2ccccc2)cc1 | 4 | -12 | 4 | 10 | 10 | 53*
O=C(OCc1cccc(Cl)c1)c1cc([N+](=O)[O-])ccc1N1CCOCC1 | 5 | -20 | 2 | 67* | 28 | 17
CC(=O)O[C@]1(C(C)=O)CCC2C3C=C(C)C4=CC(=O)CC[C@]4(C)C3CC[C@@]21C (stereo not given in full) | 30 | 5 | -18 | 15 | -4 | 52*
CNc1nc(NCc2ccccc2)c2ccccc2n1 | 9 | -1 | -33 | 15 | -1 | -22
N/C(=N\OC(=O)c1ccc2c(c1)OCO2)c1cccc([N+](=O)[O-])c1 | -194 | 3 | -5 | -48 | -222 | 14
COc1cc(NC(=O)c2cnc(N)o2)cc(C(=O)Nc2cccc(C(F)(F)F)c2)c1 | -67 | 1 | 57*! | 25 | 56*! | -1
COC(=O)c1ccccc1NC(=O)CSCC(=O)Nc1ccccc1 | 23 | -69* | 6 | -15 | 11 | -4
COc1ccc(/C(N)=N/OC(=O)c2ccco2)cc1 | -79 | -25 | 64* | 56* | -114 | 3
O=C(N/N=C/c1ccccc1O)NC12CC3CC(CC(C3)C1)C2 | -73 | 15 | -10 | 2 | -234 | -1
CCCn1cnc2cc(NCc3ccc(Br)cc3)ccc21 | -292 | 0 | 19 | 38 | -234 | 4
CCOc1ccc(/C=C/C(=O)c2ccccc2)cc1OC | -145 | -12 | 15 | -57 | -203 | 0
CN(C)c1ccc(CCc2ccc(N)cc2)cc1 | 83* | 12 | 44 | 30 | -60 | 6
CNC(=O)NC1CCCCc2sccc21 (stereo not given) | 6 | 2 | -10 | 7 | -15 | 1
Cc1[nH]c2ccccc2c1SCC(=O)NC1CCCCC1 | 1 | 4 | 9 | 6 | 2 | -18
O=C1c2ccccc2NC(c2cc(Cl)cc(Cl)c2O)N1Cc1cccnc1 (stereo not given) | 13 | 0 | 10 | -2 | 12 | 8
SMILES | HIF-2a block | KKLEB tox | TWEAK Fn14 block | TROY signal inh | Peg3 prom inh | CF NFkB inh
O=S(Cc1ccc(Br)cc1)Cc1nnc(SCc2ccc(Cl)cc2)n1-c1ccccc1 (stereo not given) | -2 | -5 | 55* | 31 | 10 | 8
CCOC(=O)/C=C/C(=O)Nc1cccc([N+](=O)[O-])c1 | 4 | -45 | -20 | 3 | 88* | 88*
Cc1noc2ncnc(Sc3ccc(Br)cc3)c12 | 0 | -5 | 66* | 64* | 99* | 29
COc1ccc(/C=N/NC(=O)c2cc(-c3ccc4c(c3)OCO4)n[nH]2)cc1OC | -17 | -14 | 52* | -28 | -10 | 24
O=C(CN1C(=O)CCC1=O)NNc1ccc2ccccc2c1 | -60 | 10 | 70* | 67* | -6 | -16
O=C(c1ccsc1)N1CCCC(N2CCN(c3ccccc3F)CC2)C1 (stereo not given) | -13 | -6 | 95* | -9 | -2 | 12
CC(C)(C)NCCC(O)c1cc(C(F)(F)F)nc2c(C(F)(F)F)cccc12 (stereo not given) | -14 | -18 | -7 | -4 | 42 | 16
COc1cccc(/C=N/NC(=O)c2nnn(-c3nonc3N)c2C(C)C)c1OCc1ccc(F)cc1 | -14 | -4 | 63* | 62* | 8 | 11
CCOC(=O)C1CCCN(Cc2cccs2)C1 (stereo not given) | -16 | -9 | -4 | 14 | 12 | -14
COc1ccc(CC(N)c2csc(NC(=O)Nc3ccccc3Cc3ccccc3)n2)cc1 (stereo not given) | 4 | 3 | -16 | -5 | 104* | 3
CC(C)(C)CC(=O)NC(=S)NCc1ccccc1 | 2 | -10 | 2 | -10 | 4 | 11
O=c1[nH]c(=O)n(Cc2ccccc2)c2nc(-c3ccc(Oc4ccc(F)cc4)c([N+](=O)[O-])c3)n(CCO)c12 | 21 | -3 | 30 | 14 | 63* | -22
O=c1cc(-c2ccc(O)c(O)c2)oc2cc(O)cc(O)c12 | -64 | 2 | 64* | 37 | -146 | 13
Cc1c(C(=O)NCc2ccc(Cl)c(Cl)c2)sc(=O)n1Cc1ccc(S(=O)(=O)N(C)C)cc1 | -9 | -17 | 67* | 39 | 36 | -12
O=C(CCCCCNc1nc(=S)[nH]c2ccccc12)NCCc1c[nH]c2ccccc12 | 19 | 4 | 41 | 38 | 51* | 13
CS(=O)(=O)c1ccc(C(=O)OCC(=O)NC(=O)C2COc3ccccc3O2)cc1[N+](=O)[O-] (stereo not given) | 1 | 24 | 55* | 8 | 8 | 8
COc1ccccc1C(=O)NCC(=O)NC(C)CCc1ccccc1 (stereo not given) | 14 | 8 | 2 | 8 | 11 | -13
CCOC(=O)/C=c1\s/c(=C\c2ccc3cc(OC)ccc3c2)c(=O)n1CC(=O)NCC1CCCO1 (stereo not given) | 9 | -8 | -25 | -19 | 61* | -3
CC(C)C(=O)NNC(=O)c1c(O)c2ccccc2[nH]c1=O | -1 | 6 | 1 | 8 | 11 | -10

Screening data from PubChem.
